Common to all, as to conditions: concentration: 1 μM, replicates: in singlicate; n = 1
Test [1] has as its system T1, MEK5.
T1 construct: gene MAP2K5

The test system of test [2] is T2, MEK6.
T2 construct: gene MAP2K6

Test [3] relates to MELK.
Test [4] deals with MERTK.
The subject of test [5] is MET.
The test system of test [6] is T3, MINK.
T3 construct: gene MINK1

The subject of test [7] is MKK7.
Test [8] has as its system MKNK1.
Test [9] concerns MKNK2.
Test [10] deals with T4, MLCK.
T4 construct: gene MYLK3

Test [11] relates to T5, MLK1.
T5 construct: gene MAP3K9

Test [12] deals with MLK2.
Test [13] concerns MLK3.
Test [14] deals with MRCKA.
Test [15] relates to T6, MRCKB.
T6 construct: gene CDC42BPB

Test [16] has as its system MST1R.
Test [17] relates to T7, MST1.
T7 construct: gene STK4

The test system of test [18] is T8, MST2.
T8 construct: gene STK3

The subject of test [19] is T9, MST3.
T9 construct: gene STK24

For test [20], the system named is MST4.

The record followed here is article PMC5540273 (PLoS ONE, 2017).
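Note: KINOMEscan kinase panel screen.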

For `CNC(=O)c1ccccc1Nc1nc(Nc2ccc(N3CCOCC3)cc2)ncc1Cl.Cl` [GSK1576028], the “%Inh” value in test [1] came out at 97.6%; in test [2], 79%; in test [3], 99.8%; in test [4], 100%; in test [5], 95%; in [6], 72%. Also, the “%Inh” value in test [7] was determined as 0%; in [8] it was 14%; in test [9], 82%; in test [10], 96.1%; in test [11], 97.6%; in test [12] it was 82%. Also, the “%Inh” value in [13] came out at 86%; in [14] it was 6%; in test [15], 0%; in test [16], 92.9%; in [17] it was 99.1%; in [18], 97.5%. Also, the “%Inh” value in test [19] is on record as 61%; in [20], 85%.
For `COc1cc(Nc2ncc3c(C)nc(-c4cc5ccccc5[nH]4)n3n2)cc(OC)c1OC` [GW869516], the “%Inh” value was 78% in [1]; 0% in test [2]; 49% in test [3]; 56% in [4]; 0% in test [5]; 1% in test [6]. In addition, the “%Inh” value in test [7] worked out at 0%; in [8] it was 0%; in [9], 0%; in test [10], 36%; in test [11], 93.8%; in test [12], 89%. Further, the “%Inh” value in [13] is 87%; in [14], 4%; in [15] it was 7%; in [16] it was 0%; in test [17], 0%; in test [18], 29%. For the same compound, the “%Inh” value in test [19] and in [20] was 0% throughout.
Consider `Cc1occc1-c1ncc(OC[C@@H](N)Cc2c[nH]c3ccccc23)cc1-c1ccc2[nH]nc(C)c2c1.O=C(O)C(F)(F)F` [GSK682037], for which the “%Inh” value was found to be 76% in test [1]; 13% in test [2]; 50% in [3]; 66% in test [4]; 45% in [5]; 97.2% in test [6]. The “%Inh” value is reported as 17% in [7]; 0% in test [8]; 0% in test [9]; 39% in test [10]; 12% in test [11]; 0% in test [12]. In addition, the “%Inh” value came to 28% in test [13]; 38% in test [14]; 72% in test [15]; 41% in [16]; 71% in test [17]; 90% in test [18]. Besides, the “%Inh” value turned out to be 55% in [19] and 85% in [20].
With `CC(=O)Nc1nc2cnc(Nc3cc(NC(=O)c4cccc(C5(C#N)CC5)c4Cl)ccc3C)nc2s1`, the “%Inh” value in test [1] amounted to 12%; in [2] it was 25%; in test [3], 0%; in test [4], 17%; in [5], 8%; in [6], 0%. Moreover, the “%Inh” value in [7] amounted to 10%; in [8] it was 16%; in test [9] it was 0%; in test [10], 0%; in test [11], 4%; in test [12], 10%. Further, the “%Inh” value in test [13] came to 0%; in [14], 5%; in test [15] it was 0%; in test [16], 13%; in test [17], 0%; in [18] it was 12%. Further, the results for the “%Inh” value in test [19] and in [20] were 6% and 0%, respectively.
Take `COc1cccc(C2=C(Nc3ccc(Cl)c(C(=O)O)c3)C(=O)NC2=O)c1` [SB-390769]: the “%Inh” value in test [1] was found to be 18%; in test [2] it was 0%; in test [3], 7%; in test [4] it was 0%; in test [5], 8%; in [6], 100%. In addition, the “%Inh” value is 18% in [7]; 4% in [8]; 5% in test [9]; 100% in test [10]; 4% in [11]; 0% in [12]. The “%Inh” value in [13] was 0%; in test [14], 12%; in [15] it was 0%; in test [16], 100%; in test [17], 25%; in [18], 51%. The “%Inh” value in [19] worked out at 0%; in test [20], 96.3%.
Take `CSc1cccc2c(-c3ccncn3)c(-c3ccc(F)cc3)nn12` [GW514786]: the “%Inh” value in test [1] was found to be 15%; in test [2], 0%; in test [3], 20%; in test [4] it was 39%; in test [5], 23%; in test [6], 5%. Also, the “%Inh” value in test [7] was 0%; in test [8] it was 14%; in test [9], 1%; in test [10], 0%; in [11] it was 14%; in test [12] it was 19%. Besides, the “%Inh” value in test [13] came to 12%; in test [14], 25%; in test [15] it was 14%; in [16] it was 18%; in [17], 5%; in test [18], 14%. Moreover, the “%Inh” value in test [19] is 5%; in test [20] it was 6%.
With `NCCCC(NC(=O)c1cc(Br)c(-c2ccnc3[nH]ccc23)s1)c1ccccc1.O=C(O)C(F)(F)F.O=C(O)C(F)(F)F` (stereo not drawn) [GSK1287544], the “%Inh” value is 7% in [1]; 0% in test [2]; 54% in test [3]; 55% in test [4]; 6% in [5]; 27% in test [6]. For the same compound, the “%Inh” value in [7] was 16%; in [8] it was 0%; in test [9] it was 83%; in [10], 47%; in test [11], 0%; in [12] it was 15%. Further, the “%Inh” value was 0% in [13]; 63% in [14]; 98.8% in test [15]; 17% in test [16]; 0% in test [17]; 0% in test [18]. Besides, the “%Inh” value is given as 0% in [19] and 11% in test [20].
As for `COc1cccc(C(=O)Nc2cccc(Oc3ccc4nc(NC(=O)C5CC5)cn4n3)c2)c1`, the “%Inh” value in test [1] came out at 98.2%; in test [2] it was 0%; in [3], 35%; in [4], 57%; in [5] it was 20%; in test [6] it was 63%. The “%Inh” value in test [7] is reported as 0%; in test [8], 4%; in test [9], 0%; in test [10] it was 0%; in test [11], 8%; in test [12], 0%. For the same compound, the “%Inh” value in test [13] is given as 2%; in test [14], 21%; in test [15], 0%; in test [16], 17%; in test [17], 9%; in test [18], 0%. The “%Inh” value in test [19] turned out to be 15%; in [20] it was 0%.
Turning to `O=C(Nc1cccc(-c2nn3ncccc3c2-c2ccnc(Nc3ccccc3)n2)c1)c1c(F)cccc1F` [GSK198271], the “%Inh” value in test [1] worked out at 99.9%; in test [2], 59%; in test [3] it was 0%; in test [4], 79%; in [5], 43%; in test [6], 23%. The “%Inh” value in [7] came out at 27%; in [8], 11%; in [9], 7%; in test [10] it was 8%; in test [11] it was 0%; in test [12], 0%. Moreover, the “%Inh” value in [13] stood at 11%; in [14], 69%; in test [15], 88%; in test [16], 15%; in test [17], 47%; in test [18], 100%. The figures for the “%Inh” value in test [19] and in test [20] were 12% and 0%, respectively.
